Rab9 promoter act – Rab9 promoter activation. Huh7 Rab9 promoter-luciferase reporter, luminescence, 24 h. 2.8% of 320,000 active. Potency, µM (titrated, usually from 9.22 µM), usual class: activators; further: nearly all actives have a fitted effect of over 60% in size
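Luciferase signal after 10 min detection reagent at ambient indicates Rab9 promoter upregulation; stably transfected Huh7 cells were treated 24 h with compound in DMSO at 37 °C, 5% CO2.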
NPC1 prom act – activates the NPC1 promoter | Huh7 NPC1 promoter luciferase reporter, 24 h | Potency, µM (highest dose often 9.22 µM), actives largely listed as activators | AID 485313 | 2.4% of 320,000 active; further: nearly all actives have a fitted effect of over 60% in size
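Luciferase expression driven by the NPC1 promoter was measured in stably transfected Huh7 cells after a 24 h compound incubation, using a luciferase reagent and a luminescence read.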
ELG1 genotox – induces genotoxicity in HEK293T cells with luciferase-tagged ELG1; AID 504466; HEK293T ELG1-luciferase reporter, luminescence, 16 h; 1.3% of 330,000 active; Potency, µM (doses to about 46 µM), usual class: activators; further: nearly all actives have a fitted effect of over 60% in size
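Quantitative HTS format in 1536-well plates. HEK293T ELG1-luciferase reporter cells receive test compound and are incubated 16 hr at 37 °C, 5% CO2; ONE-Glo added, 30 min room temperature, then luminescence read.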
Luc counter – counter-screen: inhibitors of Kinase-Glo firefly luciferase; Kinase-Glo luciferase, ATP luminescence, 8 min; Potency, µM (highest dose often 38.3 µM), usual class: inhibitors; Q27757; 0.28% of 200,000 active; further: nearly all actives have a fitted effect of over 60% in size
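Luminescence was the read-out, taken after 8-minute incubation at ambient temperature. Luciferase turned over luciferin with 10 uM ATP in imidazole pH 7.2 buffer containing KCl, MgCl2, Tween 20 and BSA.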
FLuc modulator – inhibits or activates purified firefly luciferase, miR-21 counter-screen | purified FLuc, Km substrates, luminescence inhibition | Potency, µM (series often up to 57.5 µM), usual class: inhibitors | 6.9% of 360,000 active; further: nearly all actives have a fitted effect of over 55% in size
Target sequence (P08659 whole entry, looked up): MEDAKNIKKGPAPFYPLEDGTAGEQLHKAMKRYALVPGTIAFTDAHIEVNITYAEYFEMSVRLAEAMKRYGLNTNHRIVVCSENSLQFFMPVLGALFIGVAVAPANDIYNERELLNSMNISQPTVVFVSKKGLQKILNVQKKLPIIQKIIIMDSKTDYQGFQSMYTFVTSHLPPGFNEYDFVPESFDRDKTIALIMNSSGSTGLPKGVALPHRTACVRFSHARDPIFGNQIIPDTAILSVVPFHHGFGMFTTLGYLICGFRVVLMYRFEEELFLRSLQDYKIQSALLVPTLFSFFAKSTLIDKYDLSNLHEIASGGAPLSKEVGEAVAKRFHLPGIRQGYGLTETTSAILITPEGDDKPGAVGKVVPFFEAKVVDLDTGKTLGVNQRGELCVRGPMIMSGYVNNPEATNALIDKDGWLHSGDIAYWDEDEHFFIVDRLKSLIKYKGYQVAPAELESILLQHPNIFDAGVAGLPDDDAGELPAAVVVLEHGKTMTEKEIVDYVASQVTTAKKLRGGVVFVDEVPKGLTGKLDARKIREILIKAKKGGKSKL
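Biochemical qHTS of compounds, final roughly 60 µM downward over six points, against 10 nM purified firefly luciferase using Km concentrations of substrates (10 uM D-luciferin, 10 uM ATP) in Tris acetate pH 7.5 buffer; luminescence output.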
SMN2 splice enh – enhancers of SMN2 splice variant expression; HEK293 SMN2-luciferase splicing reporter, luminescence, 30-36 h; Potency, µM (series often up to 46.1 µM), most hits filed as activators; 2.8% of 210,000 active; further: nearly all actives have a fitted effect of over 55% in size
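HEK293 cells carry an SMN2 […]–luciferase reporter in which exon 7 inclusion puts luciferase in frame. Cells were plated 10-12 h before compound addition, then incubated 30-36 h at 37C. ONE-Glo luminescence was read; sodium butyrate at 4.5 mM final served as control.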
Of the large screens only hits and unclear results are named; the others gave an inactive call. Compounds with a hit are over-represented: about 7.3% of the library has one in this group of screens. The call rests on the fitted dose curve; in most records, active means well fitted curve in the direction sought with a large enough effect; inconclusive means small, poorly fitted or top-dose-only effect, or another doubt; inactive means no such curve, though single readings can be large; an effect the other way counts as inactive or inconclusive.

COc1cc(C(=O)Nc2cccc(-c3nc4cc(C)ccc4o3)c2C)cc(OC)c1OC	FLuc modulator 0.95µM
O=C(Nc1cccc(NC(=O)c2nccc3ccccc23)c1)c1ccco1	ELG1 genotox inconclusive, FLuc modulator 8.49µM
COc1ccc(-c2nc3c(c4c2C[C@H](c2ccccc2)OC4)CN(C(=O)Nc2cccc(C#N)c2)CC3)c(C)c1	none (no result: Rab9 promoter act, NPC1 prom act, ELG1 genotox, FLuc modulator)
C=Cc1ccc(Cn2c(=O)cc(C)c3c(C)nn(C)c32)cc1	none (no result: Rab9 promoter act, NPC1 prom act, ELG1 genotox, Luc counter, SMN2 splice enh)
CCc1ccccc1NC(=O)Cn1nnc(-c2nc(-c3ccc(C)cc3)no2)c1N	none (no result: Rab9 promoter act, NPC1 prom act, ELG1 genotox, Luc counter, SMN2 splice enh)
COc1cc(NC(=O)CCS(=O)(=O)c2ccc3c(c2)CC(=O)N3C)cc(OC)c1OC	none (no result: Rab9 promoter act, NPC1 prom act, ELG1 genotox, Luc counter, SMN2 splice enh)
CC(=O)N1c2ccccc2CC1C(=O)NCc1cccc(Cl)c1 (configuration not stated)	none (no result: Rab9 promoter act, NPC1 prom act, ELG1 genotox, Luc counter)
O=C(/C=C/c1ccccc1Cl)OCC(=O)c1ccc[nH]1	FLuc modulator 9.5µM (no result: Luc counter, SMN2 splice enh)
COc1ccc(/C(N)=N/OC(=O)CSc2ccc(C)cc2)cc1	FLuc modulator inconclusive
CN(C)c1ccc(C(=O)OCC(=O)c2ccc[nH]2)cc1	ELG1 genotox 16µM (no result: Rab9 promoter act, NPC1 prom act, Luc counter, FLuc modulator, SMN2 splice enh)
Cc1ccc2nc(-c3ccc(NC(=O)CN4CCN(c5ccccn5)CC4)cc3)sc2c1	Rab9 promoter act inconclusive, NPC1 prom act inconclusive, ELG1 genotox inconclusive, FLuc modulator 11µM (no result: Luc counter, SMN2 splice enh)
O=C(Nc1ccc(F)cc1F)c1ccc2c(=O)n3c(nc2c1)CCC3	Rab9 promoter act 1.1µM, NPC1 prom act 1.1µM, ELG1 genotox inconclusive, FLuc modulator 11µM (no result: Luc counter, SMN2 splice enh)
CCc1ccc(-n2nc(CO)c(C(=O)NCCCc3ccccc3)n2)cc1	none (no result: Rab9 promoter act, NPC1 prom act, ELG1 genotox, Luc counter)
O=C(Nc1ccccc1F)Nc1cccc2ccc(O)cc12	Rab9 promoter act inconclusive, FLuc modulator 16.9µM (no result: Luc counter, SMN2 splice enh)
Cc1cccnc1Nc1nc(-c2ccc(F)cc2)cs1	Rab9 promoter act 2.8µM, NPC1 prom act 1.4µM, ELG1 genotox 13µM, FLuc modulator 2.7µM (no result: Luc counter, SMN2 splice enh)
Cc1sc2ncnc(Nc3ccc(O)cc3)c2c1C	none (no result: Luc counter, SMN2 splice enh)
COc1ccccc1NC(=O)COC(=O)c1ccccc1OCC(=O)Nc1ccc(SC(F)F)cc1	ELG1 genotox inconclusive
CN(C)S(=O)(=O)c1cccc(NC(=O)COC(=O)c2cc(=O)c3ccccc3o2)c1	none (no result: Luc counter, SMN2 splice enh)
COc1cccc(NC(=O)c2cccc(C)c2[N+](=O)[O-])c1	Rab9 promoter act inconclusive, ELG1 genotox inconclusive, FLuc modulator 19µM, SMN2 splice enh inconclusive
CN(CC(=O)Nc1ccccc1Br)C(=O)CNC(=O)c1cccs1	none (no result: Luc counter, SMN2 splice enh)
CN1/C(=C/C(=O)C2CCC2)Sc2ccccc21	Rab9 promoter act inconclusive, NPC1 prom act inconclusive, ELG1 genotox inconclusive, Luc counter inconclusive, FLuc modulator 16.9µM, SMN2 splice enh inconclusive
O=C(NNC(=O)c1ccc2c(=O)n3c(nc2c1)CCC3)c1ccc(F)cc1	none (no result: Luc counter, SMN2 splice enh)
Cc1ccc(-c2cc(-c3ccccc3)no2)cc1	Rab9 promoter act 0.32µM, NPC1 prom act 0.63µM, ELG1 genotox inconclusive, FLuc modulator 0.3µM (no result: Luc counter, SMN2 splice enh)
COCCn1c(C)cc(C(=O)COC(=O)c2ccc([N+](=O)[O-])o2)c1C	FLuc modulator 12µM
CC(C)(C)c1ccc(O)c(CN(Cc2cc(C(C)(C)C)ccc2O)C2CCCCC2)c1	none (no result: Rab9 promoter act, NPC1 prom act, ELG1 genotox, FLuc modulator)
Nc1n[nH]c(N)c1N=Nc1ccc(Cl)cc1	ELG1 genotox inconclusive, FLuc modulator 15.1µM
COc1ccccc1-c1nc2n(n1)C(c1ccccc1Cl)C(C(=O)Nc1cccnc1)=C(C)N2 (configuration not stated)	none (no result: Rab9 promoter act, NPC1 prom act, ELG1 genotox, Luc counter)
Cc1nc2ccc(C(=O)N/N=C/c3ccccc3O)cc2[nH]1	Rab9 promoter act inconclusive, NPC1 prom act inconclusive, ELG1 genotox inconclusive, FLuc modulator 12µM (no result: Luc counter, SMN2 splice enh)
Cc1ccnc(NC(=O)c2ccc(Cl)s2)c1	Rab9 promoter act 1.58µM, NPC1 prom act 3.16µM, ELG1 genotox inconclusive, FLuc modulator 7.57µM (no result: Luc counter, SMN2 splice enh)
C=CCC(O)(C#Cc1ccccc1)c1ccccc1 (configuration not stated)	none (no result: Rab9 promoter act, NPC1 prom act, ELG1 genotox, FLuc modulator)
Cc1ccc(Nc2nnc(SCC(=O)NC(Cc3c[nH]c4ccccc34)C(=O)O)s2)cc1 (configuration not stated)	FLuc modulator 19µM
CC(C)(C)/C(O)=C/c1nc2ccccc2[nH]c1=O	none
CC1CCCN(C(=S)Nc2ccc(Nc3ccccc3)cc2)C1 (configuration not stated)	Rab9 promoter act 3.5µM, FLuc modulator inconclusive (no result: SMN2 splice enh)
NC(=S)N/N=C/c1ccccc1OC(=O)/C=C/c1ccccc1	FLuc modulator 27µM (no result: Luc counter, SMN2 splice enh)
O=C(NC1CC(=O)N(c2ccc(F)cc2)C1)C1CCCC1 (configuration not stated)	none (no result: Rab9 promoter act, NPC1 prom act, ELG1 genotox, Luc counter, SMN2 splice enh)
O=c1cc(O)c2sc3nc4c(c(C(F)(F)F)c3c2[nH]1)CCCCC4	FLuc modulator 17µM (no result: Luc counter, SMN2 splice enh)
O=C(Nc1nc(-c2ccco2)c(-c2ccco2)s1)C1CCC1	FLuc modulator 19µM
Cc1oc2ccc(O)cc2c1C(=O)c1ccc([N+](=O)[O-])cc1	none
O=C(Nc1cccnc1Cl)c1noc2c1CCc1ccccc1-2	Rab9 promoter act 3.2µM, NPC1 prom act 2.5µM, FLuc modulator inconclusive (no result: SMN2 splice enh)
O=S(=O)(c1ccc(-c2csc(=Nc3ccc(F)cc3)n2CCCCCCO)cc1)N1CCCC1	none (no result: Rab9 promoter act, NPC1 prom act, ELG1 genotox, Luc counter)
